Data on 35 molecules can be found in PubChem BioAssay.

Chain of Neurogenic locus notch homolog protein 3 (Homo sapiens) (Q9UM47 whole entry, looked up): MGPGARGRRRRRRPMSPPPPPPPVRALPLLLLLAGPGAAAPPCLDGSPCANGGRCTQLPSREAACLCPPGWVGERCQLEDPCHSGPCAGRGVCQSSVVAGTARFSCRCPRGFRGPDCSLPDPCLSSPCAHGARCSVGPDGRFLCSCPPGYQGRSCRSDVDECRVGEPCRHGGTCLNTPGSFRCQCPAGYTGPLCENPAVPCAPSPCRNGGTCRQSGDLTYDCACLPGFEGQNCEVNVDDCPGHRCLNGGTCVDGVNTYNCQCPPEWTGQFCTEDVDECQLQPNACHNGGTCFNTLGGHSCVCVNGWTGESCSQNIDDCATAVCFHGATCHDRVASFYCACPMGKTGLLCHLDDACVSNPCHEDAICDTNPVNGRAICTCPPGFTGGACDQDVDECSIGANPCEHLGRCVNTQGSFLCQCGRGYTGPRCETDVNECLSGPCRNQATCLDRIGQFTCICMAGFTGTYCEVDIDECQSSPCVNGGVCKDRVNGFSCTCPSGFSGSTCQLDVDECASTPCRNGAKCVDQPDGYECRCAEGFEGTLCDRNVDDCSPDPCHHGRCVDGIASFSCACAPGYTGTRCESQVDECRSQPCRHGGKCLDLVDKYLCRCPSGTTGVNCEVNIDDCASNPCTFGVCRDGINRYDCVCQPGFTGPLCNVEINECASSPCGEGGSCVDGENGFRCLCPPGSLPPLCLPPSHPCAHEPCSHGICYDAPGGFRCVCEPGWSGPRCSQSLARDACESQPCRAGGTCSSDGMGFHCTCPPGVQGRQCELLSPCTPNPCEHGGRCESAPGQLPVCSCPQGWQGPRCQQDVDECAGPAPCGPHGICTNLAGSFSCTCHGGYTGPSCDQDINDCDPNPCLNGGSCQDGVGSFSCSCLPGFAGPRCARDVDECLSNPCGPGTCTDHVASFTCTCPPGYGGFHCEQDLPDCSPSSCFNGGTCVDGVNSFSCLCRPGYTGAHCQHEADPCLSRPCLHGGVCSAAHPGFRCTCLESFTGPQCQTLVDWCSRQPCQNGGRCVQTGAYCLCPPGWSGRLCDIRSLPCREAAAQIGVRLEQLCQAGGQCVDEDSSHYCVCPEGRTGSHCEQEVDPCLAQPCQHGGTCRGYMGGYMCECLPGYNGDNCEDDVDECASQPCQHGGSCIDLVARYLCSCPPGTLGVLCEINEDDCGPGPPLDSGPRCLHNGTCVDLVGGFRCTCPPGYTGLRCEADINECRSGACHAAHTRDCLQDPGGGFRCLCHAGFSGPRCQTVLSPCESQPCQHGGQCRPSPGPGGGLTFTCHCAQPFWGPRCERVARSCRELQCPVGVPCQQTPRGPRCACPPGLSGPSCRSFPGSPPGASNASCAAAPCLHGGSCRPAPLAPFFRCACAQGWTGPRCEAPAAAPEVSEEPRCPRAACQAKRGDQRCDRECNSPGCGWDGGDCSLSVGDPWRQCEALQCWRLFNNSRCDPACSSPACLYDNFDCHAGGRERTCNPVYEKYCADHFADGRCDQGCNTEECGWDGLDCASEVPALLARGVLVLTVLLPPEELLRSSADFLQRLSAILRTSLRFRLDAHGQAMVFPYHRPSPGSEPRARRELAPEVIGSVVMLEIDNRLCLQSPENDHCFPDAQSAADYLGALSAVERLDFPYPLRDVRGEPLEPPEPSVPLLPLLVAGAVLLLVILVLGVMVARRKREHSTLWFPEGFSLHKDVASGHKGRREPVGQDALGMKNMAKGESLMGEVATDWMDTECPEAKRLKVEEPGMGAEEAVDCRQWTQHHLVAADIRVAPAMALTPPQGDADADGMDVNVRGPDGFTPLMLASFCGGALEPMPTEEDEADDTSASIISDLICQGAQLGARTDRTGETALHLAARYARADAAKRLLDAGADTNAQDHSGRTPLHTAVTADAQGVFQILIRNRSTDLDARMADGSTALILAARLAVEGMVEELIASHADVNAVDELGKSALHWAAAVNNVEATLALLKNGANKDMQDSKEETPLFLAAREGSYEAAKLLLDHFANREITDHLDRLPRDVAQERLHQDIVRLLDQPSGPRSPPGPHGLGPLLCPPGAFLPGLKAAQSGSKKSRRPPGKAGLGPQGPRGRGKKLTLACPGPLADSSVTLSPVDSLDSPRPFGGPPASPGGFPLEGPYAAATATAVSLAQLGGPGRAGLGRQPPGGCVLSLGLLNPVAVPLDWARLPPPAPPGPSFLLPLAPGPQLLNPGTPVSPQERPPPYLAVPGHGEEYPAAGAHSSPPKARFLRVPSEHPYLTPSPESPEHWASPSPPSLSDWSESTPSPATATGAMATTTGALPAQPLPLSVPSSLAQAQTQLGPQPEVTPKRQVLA

This experiment has as its target Neurogenic locus notch homolog protein 3 (Homo sapiens) (UniProt Q9UM47). In words: small molecules binding NOTCH3 protein – biochemical, 635/667 nm fluorescence, primary screen (AID 1096). The note with it: small-molecule microarray, 635 nm fluorescence, higher = more signal.
As to `CCOC(=O)C=Cc1cc(F)ccc1O`, the composite z-score was -0.18.

Regarding `[N-]=[N+]=Nc1ccccc1[C@@H]1OC(c2ccc(OCCCO)cc2)=N[C@]1(Cc1ccccc1)C(=O)NCc1ccccc1`, the composite z-score was found to be 1.11.

In turn, `Cc1ccccc1C(O)C1C=CC2C(=O)NC(=O)C2N1Nc1ccc(Cl)cc1Cl` (stereo not given) registered a composite z-score of 0.765.

On to `COc1ccc([Si](C)(C)[C@H]2[C@H](CCO)O[C@@]3(C(=O)N(Cc4ccccc4)c4ccc(N5CCOC5=O)cc43)[C@@H]2C)cc1`, for which the composite z-score came to 1.12.

On to `COCC1C2CC[C@H]3C(OCc4ccc(OC)cc4)OC[C@]4(C)[C@H]3C2=C(CN4C(=O)OC(C)(C)C)[C@H](C)C1COC` (stereo not given in full), for which the composite z-score was found to be 1.05.

As to `COCCOC(=O)N1C(=O)[C@@]2(c3cc(C#CC4(O)CCCCCC4)ccc31)[C@H](C(=O)N1CCN(c3ncccn3)CC1)[C@H]1C(=O)O[C@H](c3ccccc3)[C@H](c3ccccc3)N1[C@@H]2c1ccccc1OCCO`, the composite z-score came to 1.08.

Molecule `COc1ccc(C(=O)Nc2cccc(CN3C(=O)[C@@]4(O[C@@H](CC(=O)N(CCO)Cc5ccccc5)[C@H]([Si](C)(C)c5ccc(OC)cc5)[C@H]4C)c4ccccc43)c2)cc1` gave a composite z-score of 0.487.

Consider `COCCOC(=O)N1C(=O)[C@@]2(c3cc(C#CCNC(N)=O)ccc31)[C@H](c1ccc(O)cc1)N1[C@H](c3ccccc3)[C@H](c3ccccc3)OC(=O)[C@H]1[C@@H]2C(N)=O`, for which the composite z-score was -1.15.

Molecule `O=C1C2C=CC(C(O)c3cccc(O)c3)N(Nc3ccccc3)C2C(=O)N1c1ccccc1` (stereo not given) showed a composite z-score of 0.535.

In the case of `COc1ccc([Si](C)(C)[C@@H]2[C@@H](CC(=O)N3Cc4ccccc4C[C@H]3CO)O[C@]3(C(=O)N(c4ccccc4)c4ccccc43)[C@H]2C)cc1`, the composite z-score was determined as 1.05.

`COc1ccc(C(O)C2C=CC3C(=O)N(c4ccccc4)C(=O)C3N2Nc2ccccc2F)cc1` (stereo not given) registered a composite z-score of 0.842.

With `COCCOC(=O)N1C(=O)[C@@]2(c3cc(C#CCC(C(=O)OC)C(=O)OC)ccc31)[C@H](c1ccc(O)cc1)N1[C@H](c3ccccc3)[C@H](c3ccccc3)OC(=O)[C@H]1[C@@H]2C(=O)NC[C@H](O)c1ccccc1`, the composite z-score came out at 0.68.

In turn, `COCC(=C=CC[C@H](O)c1cccc(OCCO)c1)C[C@H](O)COCc1ccccc1` came in with a composite z-score of 0.237.

Turning to `C=C(C)[C@@H]1CC=C(C(O)C2C=CC3C(=O)N(c4ccccc4)C(=O)C3N2Nc2ccc(C#N)cc2)CC1` (stereo not given in full), the composite z-score was 1.04.

As to `COc1ccc(NC(=O)O[C@H]2[C@@H]3OC(=O)[C@H](Cc4cccc(Br)c4)C/C=C/C[C@@H](Cc4cccc(Br)c4)C(=O)O[C@H]3[C@@H](OC)O[C@@H]2CO)cc1`, the composite z-score turned out to be 0.656.

In turn, `C=C(/C(=C/C[C@H](OC(=O)c1ccncc1)c1cccc(OCCO)c1)c1cnc2ccccc2c1)C(C)C` registered a composite z-score of 1.07.

`CS(=O)(=O)CCOC(=O)C1=CC(CCCO)=CC(C2CC2)N(Cc2cccc(OC(F)(F)F)c2)C=C1C(=O)OCCS(C)(=O)=O` (stereo not given) came in with a composite z-score of 0.0213.

Regarding `NC(=O)[C@H]1[C@@H]2C(=O)O[C@@H](c3ccccc3)[C@@H](c3ccccc3)N2[C@@H](c2ccc(O)cc2)[C@]12C(=O)Nc1ccc(C#CC3=CCCCC3)cc12`, the composite z-score amounted to 0.169.

`[N-]=[N+]=NCc1ccccc1[C@@H]1OC(c2ccc(OCCCO)cc2)=N[C@]1(Cc1ccccc1)C(=O)NCCN1CCOCC1`: the composite z-score came out at 1.09.

In the case of `COc1cc(C(O)C2C=CC3C(=O)N(Cc4ccccc4)C(=O)C3N2n2cnnc2)cc(OC)c1OC` (stereo not given), the composite z-score is 0.626.

Consider `C=CCN1C(=O)[C@@]2(O[C@@H](CCO)[C@H]([Si](C)(C)c3ccc(OC)cc3)[C@H]2C)c2cc(N3CCOC3=O)ccc21`, for which the composite z-score is 0.347.

The molecule `CC(C)[C@H]1NC(=O)[C@@]23C(=O)N[C@@H](Cc4ccccc4)C2[C@H](C)[C@@]2(C)O[C@H]2C3/C=C/C/C=C\CNC(=O)[C@H](Cc2ccccc2)NC1=O` (stereo not given in full) registered a composite z-score of 1.08.

Regarding `O=C1C2C=CC(C(O)c3ccco3)N(Nc3ccccc3)C2C(=O)N1c1ccccc1` (stereo not given), the composite z-score was found to be 0.504.

The molecule `CC(C)C[C@@H]1NC(=O)[C@@]23C(=O)N[C@@H](Cc4ccccc4)C2[C@H](C)[C@@]2(C)O[C@H]2C3/C=C/C/C=C\CNC(=O)[C@@H](C)NC1=O` (stereo not given in full) came in with a composite z-score of 0.195.

`CCN(CC)c1ccc(N2CC=CC34O[C@@H]5/C=C\CCC(C)OC(=O)C5[C@H]3C(=O)N(C(C)CO)[C@@H]4C2=O)cc1` (stereo not given in full): the composite z-score is -0.419.

The molecule `CO[C@H]1O[C@H](CO)[C@@H](OC(=O)c2ccc(Br)cc2)[C@@H]2OC(=O)[C@H](Cc3ccccc3)C/C=C/C[C@@H](Cc3ccccc3)C(=O)O[C@@H]12` yielded a composite z-score of 0.181.

In the case of `CC(C)C(CO)N1C(=O)[C@@H]2[C@H]3C(=O)OCC=C[C@H]3OC23C=CCN(C(C)(C)C)C(=O)[C@@H]13` (stereo not given in full), the composite z-score is -0.0022.

Molecule `[N-]=[N+]=Nc1ccccc1C[C@]1(C(=O)O)N=C(c2ccc(OCCCO)cc2)O[C@H]1c1ccccc1N=[N+]=[N-]` yielded a composite z-score of 0.942.

For `C=C(/C(=C/C[C@@H](OC(=O)c1ccncc1)c1cccc(OCCO)c1)c1cnc2ccccc2c1)C(C)C`, the composite z-score amounted to 1.02.

Take `CCCNC(=O)[C@@]1(Sc2ccc(C)cc2)CC(=O)N(C(C)C)[C@@H]1c1ccc(CO)cc1I`: the composite z-score was -1.2.

In the case of `C=CCNC(=O)[C@@H]1[C@H]2C(=O)O[C@H](c3ccccc3)[C@H](c3ccccc3)N2[C@H](c2ccc(OCCO)cc2)[C@@]12C(=O)N(C(=O)OCCOC)c1ccc(C#CCCO)cc12`, the composite z-score amounted to 1.1.

Molecule `CCCCCCCCCCC(O)C1C=CC2C(=O)N(c3ccccc3)C(=O)C2N1Nc1ccccc1F` (stereo not given) yielded a composite z-score of -0.277.

Molecule `COC(=O)C1N=C(c2ccc(OCCCO)cc2)N(c2ccccc2)O1` (stereo not given) displayed a composite z-score of 0.698.

`COC(=O)[C@@]1(Cc2ccc(F)cc2)[C@H]2c3cc(C(=O)N4CCCC4)n(C)c3C[C@H]2CN1C(=O)c1ccccc1` displayed a composite z-score of 0.405.

`O=C1C2C=CC(C(O)C=Cc3ccc([N+](=O)[O-])cc3)N(Nc3ccccc3)C2C(=O)N1c1ccccc1` (stereo not given): the composite z-score was found to be 1.04.
